This is part of a sample that, as a whole, favours compounds with a hit. Of some 83,000 tested, about 20% had one in any assay.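 The test compound was applied at a single concentration to cells in 96-well plates for 48 hours, and percent growth was recorded.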 A number with no mark means an inactive call. The source made the active and inactive calls. How the source made its calls: active means growth percent below 10; inactive means the rest.

One assay concerns OVCAR-3 ovarian. The assay is described as follows: NCI-60 one-dose screen, 48 h (100 = growth as untreated, 0 = no growth, -100 = all killed). To be noted: 10 µM unless noted.
For the molecule `O=C1NC(=O)/C(=C/c2ccc(OCc3cc4ccccc4nc3Cl)cc2)S1`, the growth was 104%. On to `O=C(NNc1nc2cc(F)c(F)cc2n2cccc12)c1ccncn1`, for which the growth was 12.7%.

Consider `CCNC(=O)Oc1ccc(/C(=C(/C)c2ccc(Cl)cc2)c2ccc(OCCN3CCCC3)cc2)cc1`, for which the growth was 99.8%. `O=C(NNc1nc2cc(F)c(F)cc2n2cccc12)c1cccnn1`: the growth is 7.39% (active).

Turning to `O=C(O)CNS(=O)(=O)c1ccc(Oc2ccc(S(=O)(=O)NCC(=O)O)cc2)cc1`, the growth is 104%. Turning to `Cc1cc(NS(=O)(=O)c2ccc(-c3cnc(C4CC4)o3)cc2)ccc1I`, the growth was 8.32% (active).

As for `COc1ccc(C(=O)c2c(N)c(C#N)cn2-c2cccc(OC)c2)cc1`, the growth was 30.3%. The same measure, in the same setting: the figure for `Cc1ccc(/C=C/CC(=O)Nc2ccc(C(=O)Nc3ccc(F)cc3N)cc2)cn1` is 79.5%; for `O=C(NNc1nc2cc(F)cc(F)c2n2cccc12)c1ccncn1` it is 8.94% (active). Take `C[C@H]1[C@H](C)CC[C@]2(COC(=O)c3cccnc3)CC[C@]3(C)C(=CC[C@@H]4[C@@]5(C)CCCNC(C)(C)[C@@H]5CC[C@]43C)[C@H]12`: the growth was 68.4%. On the same count and under the same terms, in the case of `COc1ccc(CN2C(=O)/C(=C/c3nc(CO)cs3)SC2=S)cc1` it was 80.8%; in that of `O=C(Nc1cc(F)cc2cccnc12)c1cnc(N2CCOCC2)cn1`, 9.55% (active); in that of `CC1OC(O[C@@H]2[C@H](O)C(CO)OC(O[C@H]3COC(O[C@H]4CC[C@]5(C)[C@H]6CC[C@]78OC[C@@]9(CCC(C)(C)C[C@H]97)[C@H](O)C[C@@]8(C)[C@]6(C)CC[C@H]5C4(C)C)[C@@H](OC4OC(CO)[C@@H](O)[C@@H](O)[C@@H]4O)[C@@H]3O)[C@H]2OC2OC[C@@H](O)[C@@H](O)[C@@H]2O)[C@@H](O)[C@@H](O)[C@H]1O` (some centres not stated), -89.8% (active).

Consider `Cc1ccc(/C=C/CC(=O)Nc2ccc(C(=O)Nc3ccc(F)cc3N)nc2)cn1`, for which the growth was 59%. Still for that read-out and setting: in the case of `O=C1[C@@H]2Cc3c([nH]c4ccccc34)[C@H](c3c(Cl)cccc3Cl)N2C(=O)CN1C1CCN(Cc2ccccc2)CC1` it was 81.4%; in that of `C#CCOc1ccc(C(Nc2ccc(OC)cc2)c2nnnn2C2CCCCC2)cc1` (configuration not stated), 112%. On the same count and under the same terms, in the case of `Cc1[nH]nc2ccc(-c3nc4cnc(N5CCN(C)CC5)cn4c3Nc3ccc(F)cc3Br)cc12` it was 10.5%; in that of `O=C(Nc1cccc(Cl)c1)Nc1nc2ccc(-c3cccc4ccccc34)cc2s1`, 13.5%; in that of `O=C(NNc1nc2cc(F)c(F)cc2n2cccc12)c1ncccn1`, 20.8%. Still for that read-out and setting: the figure for `CN1CCN(c2ccc(NC(=O)Nc3ccc4c(ccn4-c4cccc(C(N)=O)n4)c3)cc2C(F)(F)F)CC1` is 102%. As for `O=C(Nc1ccc(Cl)cc1)Nc1nc2ccc([N+](=O)[O-])cc2s1`, the growth is -26.6% (active).

In the case of `NC(=O)c1c(NC(=O)c2cccc(OC(F)(F)F)c2)sc2c1CCC(=O)C2`, the growth was 67.2%.

For `O=C(/C=C1\C=CN(CCCCO)c2ccccc21)n1ccc2ccccc21`, the growth is 111%. For the molecule `O=C(Nc1ccccc1)Nc1nc2ccc([N+](=O)[O-])cc2s1`, the growth is 4.1% (active). Same read-out and setting: the figure for `Cc1cc(Cl)cc(NS(=O)(=O)c2ccc(-c3cnc(C4CC4)o3)cc2)c1` is -24.3% (active); for `CCOC(=O)C1=C(C)Nc2nc3ccccc3n2C1c1cccc(Br)c1` (configuration not stated) it is 40.3%.

Consider `CCOC(=O)c1nn(-c2ccc(C)cc2)c(=O)c2c(N)c(C#N)c(-c3ccc(OC)cc3)cc12`, for which the growth is 108%. Consider `Cc1ccc(NC(=O)c2cccc(CN3CCN(C)CC3)c2)cc1Oc1ccc(-c2[nH]nc3ncnc(N)c23)cc1`, for which the growth was 79.6%. On the same count and under the same terms, in the case of `CC(C)(C)OC(=O)N1CCN(S(=O)(=O)/N=C2\NC(=O)NC2=C(Cl)Cl)CC1` it was 104%.

In the next assay the test system is HS 578T breast. The assay is described as above. The note with it: 10 µM unless noted.
Regarding `CCN1C(=O)N(CC)C2SC(N/N=C/c3cccs3)=NC21` (configuration not stated), the growth was 15.4%. On to `O=C1NC(=O)/C(=C/c2ccc(OCc3cc4ccccc4nc3Cl)cc2)S1`, for which the growth is 111%. On the same count and under the same terms, the figure for `O=C(NNc1nc2cc(F)c(F)cc2n2cccc12)c1ccncn1` is 48.2%; for `C#C[C@]1(O)CC[C@H]2[C@@H]3CC=C4c5sc(Nc6nc(C)cc(OC)n6)nc5CC[C@]4(C)[C@H]3CC[C@@]21C` it is -6.82% (active); for `CCNC(=O)Oc1ccc(/C(=C(/C)c2ccc(Cl)cc2)c2ccc(OCCN3CCCC3)cc2)cc1` it is 92.8%. For `O=C(NNc1nc2cc(F)c(F)cc2n2cccc12)c1cccnn1`, the growth was 29.3%. Same read-out and setting: the figure for `O=C(O)CNS(=O)(=O)c1ccc(Oc2ccc(S(=O)(=O)NCC(=O)O)cc2)cc1` is 95.2%; for `Cc1cc(NS(=O)(=O)c2ccc(-c3cnc(C4CC4)o3)cc2)ccc1I` it is 40%. On to `COc1ccc(C(=O)c2c(N)c(C#N)cn2-c2cccc(OC)c2)cc1`, for which the growth was 11%. For `COc1ccc(CCN2C(=O)CSC2=S)cc1OC`, the growth was 104%.

As to `Cc1ccc(/C=C/CC(=O)Nc2ccc(C(=O)Nc3ccc(F)cc3N)cc2)cn1`, the growth is 56.7%. Still for that read-out and setting: in the case of `O=C(NNc1nc2cc(F)cc(F)c2n2cccc12)c1ccncn1` it was 34%; in that of `C[C@H]1[C@H](C)CC[C@]2(COC(=O)c3cccnc3)CC[C@]3(C)C(=CC[C@@H]4[C@@]5(C)CCCNC(C)(C)[C@@H]5CC[C@]43C)[C@H]12`, 78.8%; in that of `Fc1ccccc1/C=C(/C1=NCCN1)n1cnc2ccccc21`, 93.3%. Regarding `COc1ccc(CN2C(=O)/C(=C/c3nc(CO)cs3)SC2=S)cc1`, the growth was 101%.

In the case of `O=C(Nc1cc(F)cc2cccnc12)c1cnc(N2CCOCC2)cn1`, the growth was 98.3%.

As to `CC1OC(O[C@@H]2[C@H](O)C(CO)OC(O[C@H]3COC(O[C@H]4CC[C@]5(C)[C@H]6CC[C@]78OC[C@@]9(CCC(C)(C)C[C@H]97)[C@H](O)C[C@@]8(C)[C@]6(C)CC[C@H]5C4(C)C)[C@@H](OC4OC(CO)[C@@H](O)[C@@H](O)[C@@H]4O)[C@@H]3O)[C@H]2OC2OC[C@@H](O)[C@@H](O)[C@@H]2O)[C@@H](O)[C@@H](O)[C@H]1O` (some centres not stated), the growth was -54.4% (active). The same measure, in the same setting: in the case of `C#C[C@]1(O)CC[C@H]2[C@@H]3CC=C4c5sc(Nc6cccc(Cl)n6)nc5CC[C@]4(C)[C@H]3CC[C@@]21C` it was -19.9% (active); in that of `Cc1ccc(/C=C/CC(=O)Nc2ccc(C(=O)Nc3ccc(F)cc3N)nc2)cn1`, 35.6%. Still for that read-out and setting: the figure for `O=C1[C@@H]2Cc3c([nH]c4ccccc34)[C@H](c3c(Cl)cccc3Cl)N2C(=O)CN1C1CCN(Cc2ccccc2)CC1` is 28.5%; for `C#CCOc1ccc(C(Nc2ccc(OC)cc2)c2nnnn2C2CCCCC2)cc1` (configuration not stated) it is 95.2%. Take `COc1cc(C(=O)c2cc(C(C)=O)c3c4ccccc4ccn23)cc(OC)c1OC`: the growth is 40.5%. Same read-out and setting: the figure for `Cc1[nH]nc2ccc(-c3nc4cnc(N5CCN(C)CC5)cn4c3Nc3ccc(F)cc3Br)cc12` is 91.5%. Still for that read-out and setting: in the case of `O=C(Nc1cccc(Cl)c1)Nc1nc2ccc(-c3cccc4ccccc34)cc2s1` it was 72.9%.

With `Cc1cc(C(=O)Nc2ccc(SC#N)cc2)c(C)o1`, the growth was 112%. Consider `O=C(NNc1nc2cc(F)c(F)cc2n2cccc12)c1ncccn1`, for which the growth is 49.1%.

Take `CN1CCN(c2ccc(NC(=O)Nc3ccc4c(ccn4-c4cccc(C(N)=O)n4)c3)cc2C(F)(F)F)CC1`: the growth was 22.1%.

In the case of `O=C(Nc1ccc(Cl)cc1)Nc1nc2ccc([N+](=O)[O-])cc2s1`, the growth was -15.8% (active). As for `NC(=O)c1c(NC(=O)c2cccc(OC(F)(F)F)c2)sc2c1CCC(=O)C2`, the growth was 40.4%. Turning to `O=C(/C=C1\C=CN(CCCCO)c2ccccc21)n1ccc2ccccc21`, the growth was 98.7%. The same measure, in the same setting: the figure for `O=C1c2c(c3c4cccnc4[nH]c3c3ccc4ccccc4c23)C(=O)N1CCN1CCNCC1` is 107%. Regarding `O=C(Nc1ccccc1)Nc1nc2ccc([N+](=O)[O-])cc2s1`, the growth was 5.92% (active). The same measure, in the same setting: in the case of `Cc1cc(Cl)cc(NS(=O)(=O)c2ccc(-c3cnc(C4CC4)o3)cc2)c1` it was 35.6%; in that of `CCOC(=O)C1=C(C)Nc2nc3ccccc3n2C1c1cccc(Br)c1` (configuration not stated), 79.1%; in that of `CCOC(=O)c1nn(-c2ccc(C)cc2)c(=O)c2c(N)c(C#N)c(-c3ccc(OC)cc3)cc12`, 90.1%.

On to `Cc1ccc(NC(=O)c2cccc(CN3CCN(C)CC3)c2)cc1Oc1ccc(-c2[nH]nc3ncnc(N)c23)cc1`, for which the growth is 64.2%. Take `O=C1c2c(c3c4cc(Br)ccc4[nH]c3c3ccc4ccccc4c23)C(=O)N1CCN1CCCCC1`: the growth was 104%. For `CC(C)(C)OC(=O)N1CCN(S(=O)(=O)/N=C2\NC(=O)NC2=C(Cl)Cl)CC1`, the growth was 72.9%.

The values above are taken from PubChem BioAssay (NCI).
